Drawing on ChEMBL document CHEMBL1961873, “Compounds: GSK PKIS; Assays: Nanosyn kinase panel” (2012), this text covers inhibition for three molecules.

Each structure is given as a SMILES string.

In experiment [1] the target is T1, Serine/threonine-protein kinase D2 (Homo sapiens) (UniProt Q9BZL6).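 Note: mean value of PRKD2 inhibition, from the GSK PKIS screening panel.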
T1 sequence (whole entry): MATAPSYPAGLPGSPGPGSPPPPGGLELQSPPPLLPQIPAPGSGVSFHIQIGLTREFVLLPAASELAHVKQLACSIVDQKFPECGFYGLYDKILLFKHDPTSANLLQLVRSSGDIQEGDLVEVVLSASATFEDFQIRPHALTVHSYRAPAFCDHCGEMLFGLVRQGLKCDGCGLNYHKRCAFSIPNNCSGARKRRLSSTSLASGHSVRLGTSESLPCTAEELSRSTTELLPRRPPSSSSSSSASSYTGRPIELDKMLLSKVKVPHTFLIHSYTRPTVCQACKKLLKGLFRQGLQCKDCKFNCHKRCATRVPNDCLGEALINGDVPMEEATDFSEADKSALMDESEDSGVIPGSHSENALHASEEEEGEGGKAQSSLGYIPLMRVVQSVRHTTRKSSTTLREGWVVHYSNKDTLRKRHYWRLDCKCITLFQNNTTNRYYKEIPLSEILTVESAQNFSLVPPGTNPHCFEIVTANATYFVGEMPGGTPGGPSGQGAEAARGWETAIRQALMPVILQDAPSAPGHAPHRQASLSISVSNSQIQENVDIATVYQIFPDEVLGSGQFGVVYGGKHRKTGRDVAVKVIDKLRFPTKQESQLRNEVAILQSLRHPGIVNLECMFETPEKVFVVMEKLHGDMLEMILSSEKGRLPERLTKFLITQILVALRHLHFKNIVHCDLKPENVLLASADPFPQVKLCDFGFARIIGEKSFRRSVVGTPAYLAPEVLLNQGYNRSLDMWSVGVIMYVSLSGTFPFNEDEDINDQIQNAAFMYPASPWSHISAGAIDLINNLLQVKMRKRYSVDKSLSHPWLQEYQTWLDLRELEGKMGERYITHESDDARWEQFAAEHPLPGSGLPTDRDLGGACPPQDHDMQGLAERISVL
Particulars: at 1 µM.

Experiment [2] deals with T2, Serine/threonine-protein kinase D3 (Homo sapiens) (UniProt O94806).
T2 sequence (whole entry): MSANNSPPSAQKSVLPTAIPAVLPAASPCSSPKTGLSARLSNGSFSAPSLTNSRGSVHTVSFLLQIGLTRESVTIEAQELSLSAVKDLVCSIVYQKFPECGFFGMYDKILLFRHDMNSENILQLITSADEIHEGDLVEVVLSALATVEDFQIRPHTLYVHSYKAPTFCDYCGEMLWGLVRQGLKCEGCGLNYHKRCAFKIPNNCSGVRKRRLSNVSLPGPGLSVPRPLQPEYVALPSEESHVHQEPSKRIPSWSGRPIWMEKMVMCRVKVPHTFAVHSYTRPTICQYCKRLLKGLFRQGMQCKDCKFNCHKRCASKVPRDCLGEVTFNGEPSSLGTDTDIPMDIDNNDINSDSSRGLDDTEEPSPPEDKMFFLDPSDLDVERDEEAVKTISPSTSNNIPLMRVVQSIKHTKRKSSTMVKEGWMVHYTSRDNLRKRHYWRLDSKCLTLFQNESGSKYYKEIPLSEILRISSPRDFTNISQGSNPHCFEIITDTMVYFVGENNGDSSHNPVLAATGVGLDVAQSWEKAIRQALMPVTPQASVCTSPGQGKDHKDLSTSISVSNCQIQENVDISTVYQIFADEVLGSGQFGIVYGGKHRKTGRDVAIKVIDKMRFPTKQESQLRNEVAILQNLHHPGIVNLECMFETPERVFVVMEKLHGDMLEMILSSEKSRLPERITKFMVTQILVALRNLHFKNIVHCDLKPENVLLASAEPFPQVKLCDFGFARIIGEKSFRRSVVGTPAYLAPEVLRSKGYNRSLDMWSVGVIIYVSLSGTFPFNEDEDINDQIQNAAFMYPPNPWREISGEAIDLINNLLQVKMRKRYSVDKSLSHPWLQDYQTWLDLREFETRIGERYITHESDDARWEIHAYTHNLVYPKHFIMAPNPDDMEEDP
Particulars: at 0.1 µM.

Experiment [3] concerns the target T2, Serine/threonine-protein kinase D3 (Homo sapiens). Particulars: at 1 µM.
For experiment [4], the target named is T3, cGMP-dependent protein kinase 1 (Homo sapiens) (UniProt Q13976).
T3 sequence (whole entry): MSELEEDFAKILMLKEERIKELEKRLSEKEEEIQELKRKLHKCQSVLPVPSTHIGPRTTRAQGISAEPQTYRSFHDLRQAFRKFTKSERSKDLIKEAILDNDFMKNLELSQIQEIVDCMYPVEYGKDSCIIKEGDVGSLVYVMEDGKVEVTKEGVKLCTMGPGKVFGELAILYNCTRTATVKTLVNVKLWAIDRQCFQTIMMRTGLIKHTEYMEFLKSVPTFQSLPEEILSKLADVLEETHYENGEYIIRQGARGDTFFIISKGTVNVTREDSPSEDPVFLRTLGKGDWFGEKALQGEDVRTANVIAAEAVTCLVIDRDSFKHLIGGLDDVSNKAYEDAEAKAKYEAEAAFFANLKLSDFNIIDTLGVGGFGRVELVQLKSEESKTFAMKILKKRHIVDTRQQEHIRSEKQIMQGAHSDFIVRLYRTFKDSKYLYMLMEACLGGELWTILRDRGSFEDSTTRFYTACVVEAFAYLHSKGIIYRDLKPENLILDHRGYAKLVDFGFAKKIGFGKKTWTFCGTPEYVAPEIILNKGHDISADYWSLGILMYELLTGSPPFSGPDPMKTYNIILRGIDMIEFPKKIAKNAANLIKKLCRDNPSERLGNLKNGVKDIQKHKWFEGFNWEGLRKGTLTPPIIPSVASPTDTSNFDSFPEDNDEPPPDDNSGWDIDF
Conditions: at 0.1 µM.

Experiment [5] addresses T3, cGMP-dependent protein kinase 1 (Homo sapiens). Particulars: at 1 µM.
Experiment [6] addresses T4, cGMP-dependent protein kinase 2 (Homo sapiens) (UniProt Q13237).
T4 sequence (whole entry): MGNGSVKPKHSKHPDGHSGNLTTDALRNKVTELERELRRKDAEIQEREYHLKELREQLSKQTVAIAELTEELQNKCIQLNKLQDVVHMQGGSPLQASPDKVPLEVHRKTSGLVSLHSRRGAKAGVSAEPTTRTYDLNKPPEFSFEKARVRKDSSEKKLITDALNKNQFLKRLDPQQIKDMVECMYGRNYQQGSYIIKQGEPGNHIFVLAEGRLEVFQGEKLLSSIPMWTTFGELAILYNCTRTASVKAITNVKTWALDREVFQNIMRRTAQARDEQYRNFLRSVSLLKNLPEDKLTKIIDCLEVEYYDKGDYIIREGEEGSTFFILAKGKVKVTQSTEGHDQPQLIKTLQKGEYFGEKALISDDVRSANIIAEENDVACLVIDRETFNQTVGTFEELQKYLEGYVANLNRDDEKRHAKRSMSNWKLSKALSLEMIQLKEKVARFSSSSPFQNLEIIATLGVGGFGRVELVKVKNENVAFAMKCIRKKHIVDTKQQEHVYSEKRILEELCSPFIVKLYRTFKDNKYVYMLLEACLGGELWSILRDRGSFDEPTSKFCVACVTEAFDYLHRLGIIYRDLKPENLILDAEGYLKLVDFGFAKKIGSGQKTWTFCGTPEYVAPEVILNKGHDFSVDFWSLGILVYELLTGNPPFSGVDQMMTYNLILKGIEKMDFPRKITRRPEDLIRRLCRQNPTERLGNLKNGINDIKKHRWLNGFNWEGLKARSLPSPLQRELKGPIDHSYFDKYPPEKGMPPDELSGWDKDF
Conditions: at 0.1 µM.

Experiment [7] addresses T4, cGMP-dependent protein kinase 2 (Homo sapiens). Particulars: at 1 µM.
Experiment [8] deals with T5, cAMP-dependent protein kinase catalytic subunit PRKX (Homo sapiens) (UniProt P51817).
T5 sequence (whole entry): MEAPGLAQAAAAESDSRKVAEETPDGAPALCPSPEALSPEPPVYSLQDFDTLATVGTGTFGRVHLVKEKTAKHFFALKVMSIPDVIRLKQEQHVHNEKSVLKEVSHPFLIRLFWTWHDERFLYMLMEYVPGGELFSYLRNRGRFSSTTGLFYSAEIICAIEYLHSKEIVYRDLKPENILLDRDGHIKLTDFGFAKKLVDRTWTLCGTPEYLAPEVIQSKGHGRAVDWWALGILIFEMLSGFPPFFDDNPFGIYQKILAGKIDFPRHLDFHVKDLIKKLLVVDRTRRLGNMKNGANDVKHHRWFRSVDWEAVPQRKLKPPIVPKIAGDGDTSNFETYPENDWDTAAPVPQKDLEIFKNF
Particulars: at 0.1 µM.

Experiment [9] has as its target T5, cAMP-dependent protein kinase catalytic subunit PRKX (Homo sapiens). Conditions: at 1 µM.
Experiment [10] deals with Rho-associated protein kinase 1 (Homo sapiens) (UniProt Q13464). Particulars: at 0.1 µM.
For experiment [11] the target is unchanged. Particulars: at 1 µM.
Experiment [12] addresses Rho-associated protein kinase 2 (Homo sapiens) (UniProt O75116). Particulars: at 0.1 µM.
The target is the same in experiment [13]. Conditions: at 1 µM.
The target in experiment [14] is Ribosomal protein S6 kinase alpha-1 (Homo sapiens) (UniProt Q15418). Particulars: at 0.1 µM.
Experiment [15] shares this target. Conditions: at 1 µM.
Experiment [16] concerns the target Ribosomal protein S6 kinase alpha-3 (Homo sapiens) (UniProt P51812). Conditions: at 0.1 µM.
The target is the same in experiment [17]. Particulars: at 1 µM.
The target in experiment [18] is Ribosomal protein S6 kinase alpha-2 (Homo sapiens) (UniProt Q15349). Particulars: at 0.1 µM.
The target is the same in experiment [19]. Conditions: at 1 µM.
Experiment [20] deals with Ribosomal protein S6 kinase alpha-6 (Homo sapiens) (UniProt Q9UK32). Particulars: at 0.1 µM.
Chain of Ribosomal protein S6 kinase alpha-6 (Homo sapiens) (Q9UK32 whole entry): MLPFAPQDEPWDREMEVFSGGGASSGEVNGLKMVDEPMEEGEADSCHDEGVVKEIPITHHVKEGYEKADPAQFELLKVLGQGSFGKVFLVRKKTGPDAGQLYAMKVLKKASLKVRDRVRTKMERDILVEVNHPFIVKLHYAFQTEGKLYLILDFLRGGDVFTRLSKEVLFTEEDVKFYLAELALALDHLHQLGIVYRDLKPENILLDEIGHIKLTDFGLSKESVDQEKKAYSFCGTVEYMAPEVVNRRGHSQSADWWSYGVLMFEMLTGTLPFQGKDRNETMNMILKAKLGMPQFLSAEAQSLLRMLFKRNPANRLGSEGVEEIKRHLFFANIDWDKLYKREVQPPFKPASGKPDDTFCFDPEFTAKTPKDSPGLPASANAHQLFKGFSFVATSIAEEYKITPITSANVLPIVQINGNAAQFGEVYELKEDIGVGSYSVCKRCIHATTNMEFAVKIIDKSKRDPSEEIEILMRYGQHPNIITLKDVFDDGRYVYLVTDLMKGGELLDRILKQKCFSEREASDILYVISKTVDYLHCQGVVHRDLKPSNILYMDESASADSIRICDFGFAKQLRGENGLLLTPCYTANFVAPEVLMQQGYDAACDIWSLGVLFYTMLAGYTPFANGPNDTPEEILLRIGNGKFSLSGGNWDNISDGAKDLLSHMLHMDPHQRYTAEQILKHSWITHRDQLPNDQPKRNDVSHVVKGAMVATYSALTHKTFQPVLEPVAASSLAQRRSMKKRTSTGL

Chain of Rho-associated protein kinase 1 (Homo sapiens) (Q13464 2-1354 limits assumed): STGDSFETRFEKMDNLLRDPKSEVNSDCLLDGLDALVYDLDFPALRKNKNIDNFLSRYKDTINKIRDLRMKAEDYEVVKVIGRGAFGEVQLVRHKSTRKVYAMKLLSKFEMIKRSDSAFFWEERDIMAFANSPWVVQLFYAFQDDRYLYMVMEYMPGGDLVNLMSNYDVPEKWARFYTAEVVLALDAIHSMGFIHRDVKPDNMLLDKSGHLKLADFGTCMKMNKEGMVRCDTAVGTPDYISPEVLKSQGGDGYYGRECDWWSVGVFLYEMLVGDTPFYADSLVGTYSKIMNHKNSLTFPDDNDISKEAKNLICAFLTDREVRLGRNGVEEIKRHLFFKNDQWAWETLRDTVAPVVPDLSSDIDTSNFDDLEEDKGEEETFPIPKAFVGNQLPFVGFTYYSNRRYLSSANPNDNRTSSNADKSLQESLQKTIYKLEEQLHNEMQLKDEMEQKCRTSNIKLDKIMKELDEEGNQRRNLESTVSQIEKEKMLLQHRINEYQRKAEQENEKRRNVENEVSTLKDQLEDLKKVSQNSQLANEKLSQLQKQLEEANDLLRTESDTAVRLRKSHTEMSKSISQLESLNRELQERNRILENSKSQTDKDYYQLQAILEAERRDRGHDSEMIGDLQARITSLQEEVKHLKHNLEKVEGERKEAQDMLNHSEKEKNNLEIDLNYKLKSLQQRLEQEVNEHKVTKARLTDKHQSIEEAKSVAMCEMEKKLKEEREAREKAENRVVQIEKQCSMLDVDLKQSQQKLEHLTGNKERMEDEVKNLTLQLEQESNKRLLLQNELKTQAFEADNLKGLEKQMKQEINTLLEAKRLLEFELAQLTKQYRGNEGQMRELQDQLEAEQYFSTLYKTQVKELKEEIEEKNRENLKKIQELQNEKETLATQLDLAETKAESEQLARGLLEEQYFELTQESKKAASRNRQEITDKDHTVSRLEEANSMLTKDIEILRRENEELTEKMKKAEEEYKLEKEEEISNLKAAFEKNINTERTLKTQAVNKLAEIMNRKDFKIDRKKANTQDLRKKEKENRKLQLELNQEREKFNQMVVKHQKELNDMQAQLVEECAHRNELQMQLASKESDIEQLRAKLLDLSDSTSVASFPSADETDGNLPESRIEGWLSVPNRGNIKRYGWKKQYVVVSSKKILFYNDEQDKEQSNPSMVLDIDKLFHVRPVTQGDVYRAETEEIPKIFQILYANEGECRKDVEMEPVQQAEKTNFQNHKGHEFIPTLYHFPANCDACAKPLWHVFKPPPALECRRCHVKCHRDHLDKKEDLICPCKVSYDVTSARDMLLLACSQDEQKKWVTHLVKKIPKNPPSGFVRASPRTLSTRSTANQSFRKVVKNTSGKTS
Chain of Ribosomal protein S6 kinase alpha-1 (Homo sapiens) (Q15418 whole entry): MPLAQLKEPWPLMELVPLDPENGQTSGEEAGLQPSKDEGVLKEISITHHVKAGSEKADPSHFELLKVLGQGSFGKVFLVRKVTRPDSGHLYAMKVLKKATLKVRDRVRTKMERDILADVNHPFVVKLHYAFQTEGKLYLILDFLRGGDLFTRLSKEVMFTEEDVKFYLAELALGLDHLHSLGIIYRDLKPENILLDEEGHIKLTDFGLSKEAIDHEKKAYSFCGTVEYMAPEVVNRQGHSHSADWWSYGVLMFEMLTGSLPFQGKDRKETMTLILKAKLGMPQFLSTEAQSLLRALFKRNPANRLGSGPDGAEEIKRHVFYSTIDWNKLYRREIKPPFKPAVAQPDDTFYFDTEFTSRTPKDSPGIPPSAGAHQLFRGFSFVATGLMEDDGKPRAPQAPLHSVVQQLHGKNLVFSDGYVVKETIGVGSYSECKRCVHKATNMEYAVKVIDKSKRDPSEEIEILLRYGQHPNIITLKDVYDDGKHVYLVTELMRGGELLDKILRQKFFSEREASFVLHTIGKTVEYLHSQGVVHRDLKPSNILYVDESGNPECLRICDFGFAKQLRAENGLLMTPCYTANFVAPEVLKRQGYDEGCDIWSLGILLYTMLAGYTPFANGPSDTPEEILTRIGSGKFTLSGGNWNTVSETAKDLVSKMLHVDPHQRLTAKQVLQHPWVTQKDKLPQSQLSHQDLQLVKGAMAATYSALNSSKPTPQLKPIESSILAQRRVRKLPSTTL
Chain of Ribosomal protein S6 kinase alpha-3 (Homo sapiens) (P51812 whole entry): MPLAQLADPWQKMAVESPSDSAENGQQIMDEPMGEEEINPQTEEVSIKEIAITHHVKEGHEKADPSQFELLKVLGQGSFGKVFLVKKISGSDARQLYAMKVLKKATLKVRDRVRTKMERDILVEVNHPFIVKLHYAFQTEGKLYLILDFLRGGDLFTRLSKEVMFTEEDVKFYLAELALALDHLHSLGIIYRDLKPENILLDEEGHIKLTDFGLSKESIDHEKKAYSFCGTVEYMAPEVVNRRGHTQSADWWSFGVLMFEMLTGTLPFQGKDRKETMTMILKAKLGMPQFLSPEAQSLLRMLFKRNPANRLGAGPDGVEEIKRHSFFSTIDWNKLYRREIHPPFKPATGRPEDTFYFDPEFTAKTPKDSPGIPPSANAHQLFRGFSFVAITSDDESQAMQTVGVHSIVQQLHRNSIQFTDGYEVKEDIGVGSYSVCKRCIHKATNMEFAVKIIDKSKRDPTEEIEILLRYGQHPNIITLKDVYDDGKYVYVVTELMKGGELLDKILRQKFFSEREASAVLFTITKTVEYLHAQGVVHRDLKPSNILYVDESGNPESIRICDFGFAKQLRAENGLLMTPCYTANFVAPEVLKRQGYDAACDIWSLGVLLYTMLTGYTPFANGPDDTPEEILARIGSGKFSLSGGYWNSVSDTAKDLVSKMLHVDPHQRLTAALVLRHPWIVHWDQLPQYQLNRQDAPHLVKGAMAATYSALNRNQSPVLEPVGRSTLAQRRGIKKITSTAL
Chain of Ribosomal protein S6 kinase alpha-2 (Homo sapiens) (Q15349 whole entry): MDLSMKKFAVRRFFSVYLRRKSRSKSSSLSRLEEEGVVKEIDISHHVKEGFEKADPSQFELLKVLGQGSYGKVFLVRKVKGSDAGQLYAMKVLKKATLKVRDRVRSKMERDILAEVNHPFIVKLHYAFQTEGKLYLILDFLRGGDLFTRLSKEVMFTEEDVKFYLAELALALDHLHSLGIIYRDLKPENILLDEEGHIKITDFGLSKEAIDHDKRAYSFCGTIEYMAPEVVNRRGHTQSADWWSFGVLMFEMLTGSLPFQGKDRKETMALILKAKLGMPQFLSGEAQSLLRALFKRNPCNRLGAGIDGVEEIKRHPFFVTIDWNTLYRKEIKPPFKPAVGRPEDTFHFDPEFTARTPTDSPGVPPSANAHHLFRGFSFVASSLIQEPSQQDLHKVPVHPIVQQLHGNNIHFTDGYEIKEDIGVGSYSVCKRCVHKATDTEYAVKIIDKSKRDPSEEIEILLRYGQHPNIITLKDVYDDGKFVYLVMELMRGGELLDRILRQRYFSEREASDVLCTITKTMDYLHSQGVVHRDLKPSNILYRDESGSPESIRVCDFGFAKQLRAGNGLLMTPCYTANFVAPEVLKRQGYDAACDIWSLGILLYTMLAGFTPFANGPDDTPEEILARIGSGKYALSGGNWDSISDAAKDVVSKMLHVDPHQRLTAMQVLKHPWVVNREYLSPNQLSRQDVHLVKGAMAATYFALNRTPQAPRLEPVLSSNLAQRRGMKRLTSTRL

In general, inhibition refers to the relative decrease from the control value, in per cent. For `CCN1CCC(C(=O)Nc2n[nH]c3nnc(-c4cccc(F)c4F)cc23)CC1`, the inhibition in [1] was 0.06%; in experiment [2] it was -0.39%; in [3] it was -0.3%; in experiment [4] it was 0.16%; in experiment [5], 0.21%; in experiment [6], -1.12%. Further, the inhibition in experiment [7] is 0.85%; in experiment [8], 0.8%; in [9], 0.57%; in [10], -0.76%; in experiment [11], -0.9%; in [12], 0.68%. For the same molecule, the inhibition was -0.77% in experiment [13]; 0.15% in [14]; 0.28% in experiment [15]; 1.06% in [16]; 2.16% in [17]; -0.71% in experiment [18]. In addition, the values for the inhibition in experiment [19] and in [20] were 1.38% and 0.8%, respectively.
As for `COc1ccc(-c2nn3ncccc3c2-c2ccnc(Nc3ccc(F)c(F)c3)n2)cc1`, the inhibition in experiment [1] was determined as 5.42%; in [2] it was 4.4%; in experiment [3] it was 5.09%; in experiment [4], 2.68%; in [5], 3.58%; in [6] it was 5.81%. The inhibition stood at 5.3% in experiment [7]; 3.54% in experiment [8]; 8.39% in experiment [9]; 1.21% in experiment [10]; 1.15% in experiment [11]; 3.85% in [12]. The inhibition in experiment [13] turned out to be 6.06%; in [14], 4.22%; in [15], 7.89%; in [16], 4.49%; in experiment [17], 7.14%; in experiment [18] it was 2.96%. Besides, the inhibition was 2.69% in experiment [19] and 1.78% in experiment [20].
`OCCCNc1nccc(-c2c(-c3ccc(F)cc3)nn3cc(C(F)(F)F)ccc23)n1`: the inhibition worked out at 16.9% in [1]; 4.73% in experiment [2]; 33.9% in experiment [3]; 1.52% in experiment [4]; 4.78% in [5]; 2.03% in [6]. Also, the inhibition in [7] is 3.96%; in [8], 0.4%; in experiment [9], -0.76%; in experiment [10] it was 0.15%; in experiment [11], 2.58%; in experiment [12], 2.07%. Moreover, the inhibition in [13] is 2.72%; in [14] it was 1.23%; in experiment [15], 2.41%; in [16] it was 0.38%; in experiment [17], 1.08%; in experiment [18] it was 1.69%. The values for the inhibition in experiment [19] and in experiment [20] were 2.43% and 0.24%, respectively.
